Source: PubChem BioAssay (NCI)
About 79,000 compounds went through this panel and 15% of them were active in at least one assay; those are over-represented in the sample as a whole. The source made the active and inactive calls. No stated cut-off is given here; in the data, active means growth inhibition above about 70%; inactive means the rest.

What was measured:
[1] = NCI Yeast Anticancer Drug Screen. Data for the rad52 strain (AID 147);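 further: 0% = growth of vehicle-treated control cultures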; conditions: S. cerevisiae rad52 mutant growth inhibition, active compounds read high
Outline: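 Here a repair-compromised yeast strain receives each compound; its growth is then quantified and normalised to vehicle-only controls.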

[2] = NCI Yeast Anticancer Drug Screen. Data for the wt1 strain (AID 149);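 further: 0% = growth of vehicle-treated wt1 cultures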; conditions: S. cerevisiae wt1 strain (SPY 50644) growth inhibition, active compounds read high
Outline: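 Measured: growth of wt1 yeast under compound versus vehicle treatment, reported as inhibition.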

[3] = NCI Yeast Anticancer Drug Screen. Data for the rad50EPP+ strain (AID 151);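 further: 0% = growth of vehicle-treated control cultures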; conditions: S. cerevisiae rad50 mutant strain, active compounds read high
Outline: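 Read-out is yeast growth inhibition relative to vehicle; cells used were the rad50EPP+ strain.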

[4] = NCI Yeast Anticancer Drug Screen. Data for the mgt1 strain (AID 153); conditions: S. cerevisiae mgt1 mutant growth inhibition, active compounds read high
Outline: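 Measured: inhibition of mgt1 yeast growth by compound, normalized to vehicle-treated cultures.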

[5] = NCI Yeast Anticancer Drug Screen. Data for the rad50 strain (AID 155);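 further: 0% = growth of vehicle-only cultures of the same strain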; conditions: S. cerevisiae rad50 strain growth inhibition, active compounds read high
Outline: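 Growth of the mutant yeast was measured after compound exposure and referenced to vehicle-treated cultures.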

[6] = NCI Yeast Anticancer Drug Screen. Data for the mec2-1 strain (AID 157); conditions: S. cerevisiae mec2-1 strain, active compounds read high
Outline: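 Using mec2-1 yeast: add compound, measure growth, express inhibition versus vehicle-treated cultures.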

[7] = NCI Yeast Anticancer Drug Screen. Data for the rad14 strain (AID 159);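 further: 0% = growth of vehicle-treated control cultures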; conditions: S. cerevisiae rad14 strain growth inhibition, active compounds read high
Outline: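 Here, inhibition of yeast growth was measured after compound exposure, using a strain with a genetic defect in DNA damage repair and vehicle-treated cultures as the reference.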

[8] = NCI Yeast Anticancer Drug Screen. Data for the CLN2oe strain (AID 163);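 further: 0% = growth of vehicle-only control cultures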; conditions: S. cerevisiae CLN2oe strain, active compounds read high
Outline: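 Whole-cell yeast growth assay. A strain engineered for altered cell-cycle control received compound, and inhibition relative to vehicle-treated cultures was recorded.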

[9] = NCI Yeast Anticancer Drug Screen. Data for the cln2 rad14 strain (AID 165);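 further: 0% = growth equal to vehicle treated cultures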; conditions: S. cerevisiae cln2 rad14 strain, active compounds read high
Outline: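 Yeast strain cln2 rad14, bearing defects in cell cycle control and DNA repair, serves as the test system; values reflect growth inhibition compared with vehicle.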

[10] = NCI Yeast Anticancer Drug Screen. Data for the bub3 strain (AID 167); conditions: S. cerevisiae bub3 mutant strain, active compounds read high
Outline: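 Whole-cell yeast assay. The mutant strain was incubated with compounds, and growth inhibition was determined by comparison with vehicle-treated cells.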

[11] = NCI Yeast Anticancer Drug Screen. Data for the wt2 strain (AID 169);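 further: 0% = growth of vehicle-treated yeast cultures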; conditions: S. cerevisiae wt2 strain growth inhibition, active compounds read high
Outline: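 Treated yeast vs. vehicle-treated yeast: growth inhibition determined.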

[12] = NCI Yeast Anticancer Drug Screen. Data for the mlh1 strain (AID 171);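 further: 0% = growth of vehicle-treated control cultures of the same strain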; conditions: S. cerevisiae mlh1 strain growth inhibition, active compounds read high
Outline: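 A yeast strain with a defined genetic lesion serves as the test organism. Cultures receive compound or vehicle, and growth is measured.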

[13] = NCI Yeast Anticancer Drug Screen. Data for the sgs1 strain (AID 173);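 further: 0% = growth of vehicle-only control cultures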; conditions: S. cerevisiae sgs1 mutant, active compounds read high
Outline: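 A genetically defined yeast mutant is incubated with the test compound, and its growth is compared to that of the same strain given vehicle.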

[14] = NCI Yeast Anticancer Drug Screen. Data for the mlh1 rad18 strain (AID 175); conditions: S. cerevisiae mlh1 rad18 strain growth inhibition, active compounds read high
Outline: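 Steps: expose repair-defective yeast to compound; measure growth; express inhibition against vehicle-treated controls.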

[15] = NCI Yeast Anticancer Drug Screen. Data for the rad18 strain (AID 177); conditions: S. cerevisiae rad18 mutant growth inhibition, active compounds read high
Outline: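 Measured value is growth inhibition of a yeast strain bearing a DNA repair alteration, referenced to vehicle-treated cells.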

[16] = NCI Yeast Anticancer Drug Screen. Data for the sgs1 mgt1 strain (AID 161);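 further: 0% = growth of cultures given vehicle only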; conditions: S. cerevisiae sgs1 mgt1 strain, active compounds read high
Outline: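 Compounds are added to genetically altered yeast, and growth is compared with cultures given vehicle alone to give percent inhibition.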

[17] = at 5.0 µM (retest, dose inferred, filed as 0.5)
[18] = at 50.0 µM (retest, dose inferred, filed as 5.0)

Measured: growth inhibition

NC(N)=NS(=O)(=O)c1ccc(Nc2c3ccccc3nc3c(C(=O)NC(CO)(CO)CO)cccc23)cc1
active: [1]; at 100.0 µM 91% | [3]; at 100.0 µM 85% | [5]; [18] 94% | [5]; at 50.0 µM 70.8% | [5]; at 100.0 µM 89%
inactive: [1]; at 1.2 µM 1% | [1]; at 3.7 µM 9% | [1]; at 11.0 µM 25% | [1]; at 33.0 µM 66% | [2]; at 1.2 µM -1% | [2]; at 3.7 µM 0% | [2]; at 11.0 µM 0% | [2]; at 33.0 µM -1% | [2]; at 100.0 µM 2% | [3]; at 1.2 µM 1% | [3]; at 3.7 µM 5% | [3]; at 11.0 µM 15% | [3]; at 33.0 µM 44% | [4]; at 1.2 µM 2% | [4]; at 3.7 µM -1% | [4]; at 11.0 µM -2% | [4]; at 33.0 µM 1% | [4]; at 100.0 µM 4% | [5]; at 1.2 µM 3% | [5]; at 3.7 µM 9% | [5]; [17] 6% | [5]; at 11.0 µM 27% | [5]; at 33.0 µM 64% | [6]; at 1.2 µM -1% | [6]; at 3.7 µM -1% | [6]; [17] 1% | [6]; at 11.0 µM 1% | [6]; at 33.0 µM 3% | [6]; [18] -13% | [6]; at 50.0 µM 8.65% | [6]; at 100.0 µM 13% | [7]; at 1.2 µM -1% | [7]; at 3.7 µM 3% | [7]; at 11.0 µM 3% | [7]; at 33.0 µM 3% | [7]; at 100.0 µM 10% | [8]; at 1.2 µM 2% | [8]; at 3.7 µM 2% | [8]; at 11.0 µM 4% | [8]; at 33.0 µM 1% | [8]; at 100.0 µM 1% | [9]; [17] 35% | [9]; [18] 3% | [9]; at 50.0 µM -9.45% | [10]; at 1.2 µM -1% | [10]; at 3.7 µM 2% | [10]; [17] -11% | [10]; at 11.0 µM 2% | [10]; at 33.0 µM 0% | [10]; [18] 15% | [10]; at 50.0 µM -5.3% | [10]; at 100.0 µM -2% | [11]; at 1.2 µM -1% | [11]; at 3.7 µM -2% | [11]; at 11.0 µM -1% | [11]; at 33.0 µM -1% | [11]; at 100.0 µM 4% | [12]; at 1.2 µM -1% | [12]; at 3.7 µM 0% | [12]; at 11.0 µM 0% | [12]; at 33.0 µM 0% | [12]; at 100.0 µM 5% | [13]; at 1.2 µM -1% | [13]; at 3.7 µM 1% | [13]; at 11.0 µM 2% | [13]; at 33.0 µM 2% | [13]; at 100.0 µM 8% | [14]; [17] 12% | [14]; [18] 12% | [14]; at 50.0 µM 15.7% | [15]; at 1.2 µM -3% | [15]; at 3.7 µM 0% | [15]; at 11.0 µM -1% | [15]; at 33.0 µM 2% | [15]; at 100.0 µM 9%

CCN(CC)CCNc1ccc2ncn3c4ccc(O)cc4c(=O)c1c23
inactive: [1]; at 1.2 µM 9% | [1]; at 3.7 µM 28% | [1]; at 11.0 µM 56% | [2]; at 1.2 µM 0% | [2]; at 3.7 µM -2% | [2]; at 11.0 µM -4% | [2]; at 33.0 µM -2% | [2]; at 100.0 µM 1% | [3]; at 1.2 µM -1% | [3]; at 3.7 µM 6% | [3]; at 11.0 µM 13% | [3]; at 33.0 µM 26% | [3]; at 100.0 µM 39% | [4]; at 1.2 µM -3% | [4]; at 3.7 µM -6% | [4]; at 11.0 µM -1% | [4]; at 33.0 µM 1% | [4]; at 100.0 µM 1% | [5]; at 1.2 µM 13% | [5]; at 3.7 µM 32% | [5]; [17] 65% | [5]; at 11.0 µM 65% | [5]; [18] 65% | [5]; at 50.0 µM -6.6% | [6]; at 1.2 µM -3% | [6]; at 3.7 µM -3% | [6]; [17] 18% | [6]; at 11.0 µM -2% | [6]; at 33.0 µM 4% | [6]; [18] 18% | [6]; at 50.0 µM 3.05% | [6]; at 100.0 µM 22% | [7]; at 1.2 µM 2% | [7]; at 3.7 µM -1% | [7]; at 11.0 µM 3% | [7]; at 33.0 µM 3% | [7]; at 100.0 µM 6% | [16]; [17] 13% | [16]; [18] 13% | [16]; at 50.0 µM -33.6% | [9]; [17] 18% | [9]; [18] 18% | [9]; at 50.0 µM 19.9% | [10]; at 1.2 µM -7% | [10]; at 3.7 µM -9% | [10]; [17] 30% | [10]; at 11.0 µM 3% | [10]; at 33.0 µM 4% | [10]; [18] 30% | [10]; at 50.0 µM 8.45% | [10]; at 100.0 µM -11% | [11]; at 1.2 µM -1% | [11]; at 3.7 µM 1% | [11]; at 11.0 µM -3% | [11]; at 33.0 µM 1% | [11]; at 100.0 µM -2%
active: [1]; at 33.0 µM 75% | [1]; at 100.0 µM 85% | [5]; at 33.0 µM 81% | [5]; at 100.0 µM 87%
